HP1b binding inh: HP1-beta chromodomain-methylated histone interaction inhibition; actives 0.56% (n = 390,000); Potency, µM (titrated, usually from 114 µM), hits mostly inhibitors; AlphaScreen HP1-beta / biotin-H3K9me3 peptide binding; note: nearly all actives have a fitted effect of over 70% in size
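Compound inhibition of the preformed complex between 50 nM HP1-beta and 50 nM biotinylated H3K9me3 peptide was read by AlphaScreen. Buffer was PBS pH 7.4 with 0.01% Tween-20. Incubations ran 30 min at room temperature, with 10 ug/mL donor/acceptor beads.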
Sfp inh: blocks B. subtilis Sfp PPTase activity. Biochemical Sfp PPTase activity, qHTS. Q9F4F7. AID 1490. Potency, µM, hits mostly inhibitors. actives 3.5% (n = 310,000);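 note: the enzyme is Sfp with the accession as filed and its product quenches rhodamine fluorescence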
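Sfp 15 nM + cpd, 15 min RT; start w/ rhodamine-CoA 5 uM, BHQ-2-YbbR 12.5 uM (final); 50 mM Hepes pH 7.6, 10 mM MgCl2, 0.01% NP-40, 0.01% BSA; read 525/598 nm at 0 and 30 min.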
G9a inh: blocks human histone lysine methyltransferase G9a; Q96KQ7; G9a H3K9 monomethylation, AlphaScreen, 2 h; Potency, µM (series often up to 102 µM), hits mostly inhibitors; actives 8.8% (n = 350,000); note: nearly all actives have a fitted effect of over 75% in size
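Enzyme 20 nM + cpd, 15 min RT; add b-H3K9 pep 500 nM / SAM 20 uM; 2 h RT; anti-H3K9me1 Ab 0.5 ug/mL + SA donor / anti-rabbit acceptor beads 20 ug/mL each, 10 min; AlphaScreen read.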
BAZ2B inh: blocks human BAZ2B; AlphaScreen BAZ2B-H3K14Ac peptide displacement; Potency, µM (doses to about 114 µM), usual class: inhibitors; actives 4.4% (n = 360,000); AID 504333; note: nearly all actives have a fitted effect of over 60% in size
Target sequence (Q9UIF8 whole entry, looked up): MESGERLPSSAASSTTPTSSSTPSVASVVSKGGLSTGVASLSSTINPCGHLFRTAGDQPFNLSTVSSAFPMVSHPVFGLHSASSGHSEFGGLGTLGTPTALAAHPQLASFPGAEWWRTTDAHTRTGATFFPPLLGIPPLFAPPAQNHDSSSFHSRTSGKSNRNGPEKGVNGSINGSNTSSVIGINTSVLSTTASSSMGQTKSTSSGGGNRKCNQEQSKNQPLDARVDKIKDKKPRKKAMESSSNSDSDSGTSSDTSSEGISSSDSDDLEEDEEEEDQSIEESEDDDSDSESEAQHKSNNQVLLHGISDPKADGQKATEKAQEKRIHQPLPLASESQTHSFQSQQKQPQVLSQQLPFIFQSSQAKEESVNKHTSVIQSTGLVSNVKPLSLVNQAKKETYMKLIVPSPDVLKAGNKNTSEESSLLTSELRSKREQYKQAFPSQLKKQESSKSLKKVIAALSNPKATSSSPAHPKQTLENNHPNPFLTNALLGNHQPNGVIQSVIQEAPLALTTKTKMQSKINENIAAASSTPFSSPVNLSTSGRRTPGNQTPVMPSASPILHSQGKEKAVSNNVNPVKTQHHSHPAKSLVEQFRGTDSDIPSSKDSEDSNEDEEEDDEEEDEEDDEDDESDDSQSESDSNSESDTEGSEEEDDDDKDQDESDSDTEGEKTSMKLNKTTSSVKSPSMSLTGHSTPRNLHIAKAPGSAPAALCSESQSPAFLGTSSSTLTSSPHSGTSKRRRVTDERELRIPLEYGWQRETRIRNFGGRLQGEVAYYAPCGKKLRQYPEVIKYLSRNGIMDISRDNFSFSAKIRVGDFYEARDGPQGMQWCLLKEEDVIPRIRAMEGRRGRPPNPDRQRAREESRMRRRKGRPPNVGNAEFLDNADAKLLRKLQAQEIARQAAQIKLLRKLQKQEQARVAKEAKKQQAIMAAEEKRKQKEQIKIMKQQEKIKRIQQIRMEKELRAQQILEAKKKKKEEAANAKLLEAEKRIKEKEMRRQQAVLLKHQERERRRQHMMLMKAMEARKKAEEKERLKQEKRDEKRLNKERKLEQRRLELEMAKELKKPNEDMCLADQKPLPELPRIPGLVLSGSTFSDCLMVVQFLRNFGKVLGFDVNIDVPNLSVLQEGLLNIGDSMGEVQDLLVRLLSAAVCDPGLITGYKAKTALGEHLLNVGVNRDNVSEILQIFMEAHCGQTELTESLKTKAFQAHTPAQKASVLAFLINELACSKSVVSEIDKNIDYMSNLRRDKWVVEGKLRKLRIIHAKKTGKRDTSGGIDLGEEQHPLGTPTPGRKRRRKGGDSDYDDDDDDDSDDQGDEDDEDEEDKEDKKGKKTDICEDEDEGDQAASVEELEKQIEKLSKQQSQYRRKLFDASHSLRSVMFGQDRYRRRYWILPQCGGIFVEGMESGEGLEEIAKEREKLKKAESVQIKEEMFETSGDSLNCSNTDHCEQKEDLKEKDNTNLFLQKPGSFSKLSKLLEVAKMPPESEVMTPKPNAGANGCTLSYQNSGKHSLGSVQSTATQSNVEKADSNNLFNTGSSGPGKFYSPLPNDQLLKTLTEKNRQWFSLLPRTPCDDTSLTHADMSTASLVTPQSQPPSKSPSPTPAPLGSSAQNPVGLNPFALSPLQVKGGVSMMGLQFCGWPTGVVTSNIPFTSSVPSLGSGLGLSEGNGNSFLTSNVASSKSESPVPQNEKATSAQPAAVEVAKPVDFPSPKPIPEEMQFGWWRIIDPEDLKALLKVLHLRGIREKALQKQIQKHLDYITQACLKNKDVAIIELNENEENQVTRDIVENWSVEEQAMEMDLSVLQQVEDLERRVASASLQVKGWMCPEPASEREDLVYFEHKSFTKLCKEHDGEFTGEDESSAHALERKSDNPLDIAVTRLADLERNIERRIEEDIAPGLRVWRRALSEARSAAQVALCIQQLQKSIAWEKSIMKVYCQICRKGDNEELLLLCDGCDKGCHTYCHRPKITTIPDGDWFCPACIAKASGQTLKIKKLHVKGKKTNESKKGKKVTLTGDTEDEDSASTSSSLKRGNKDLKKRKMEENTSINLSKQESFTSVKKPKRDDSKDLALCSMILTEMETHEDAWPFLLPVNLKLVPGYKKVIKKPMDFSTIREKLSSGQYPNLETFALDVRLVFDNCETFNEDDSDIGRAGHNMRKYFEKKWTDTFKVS
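AlphaScreen luminescence quantifies BAZ2B engagement of H3K14Ac peptide; the protein and biotinylated peptide are both at 50 nM final, buffer PBS pH 7.4 with 0.01% Tween-20, all steps at room temperature.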
JMJD2A Tudor inh: blocks the human JMJD2A Tudor domain; actives 4.4% (n = 390,000); AID 504339; Potency, µM (highest dose often 114 µM), actives largely listed as inhibitors; AlphaScreen JMJD2A-Tudor / H3K4me3 peptide binding; note: nearly all actives have a fitted effect of over 50% in size
Large screens that a line does not name were inactive. Only some compounds are listed: those with a hit (about 12% of all), similar ones and a draw of the others. Calls come from the whole dose curve; as a rule, active = well fitted curve in the direction sought with a large enough effect; inconclusive = small, poorly fitted or top-dose-only effect, or another doubt; inactive = no such curve, though single readings can be large; an effect the other way counts as inactive or inconclusive.

Cc1cccc(NC(=O)Nc2cccs2)c1C	G9a inh 1µM (no result: Sfp inh)
COc1ccc(C(=O)NNC(=S)NC(=O)c2ccco2)cc1	G9a inh inconclusive
CCOC(=O)c1c(N)ssc1=S	HP1b binding inh inconclusive, Sfp inh 22.4µM, G9a inh 1µM, BAZ2B inh inconclusive, JMJD2A Tudor inh inconclusive
COc1ccc(N(CC(=O)N2CCc3ccccc3C2)S(=O)(=O)c2ccc(C)cc2)cc1Cl	G9a inh inconclusive (no result: Sfp inh)
CC(C)Cn1cnc2c(c(-c3ccccc3)c(-c3ccccc3)n2Cc2ccco2)c1=N	G9a inh inconclusive, BAZ2B inh inconclusive, JMJD2A Tudor inh inconclusive
O=C(NC1CC1)C1=C[C@H](c2coc3ccccc3c2=O)C[C@H](OCc2ccc(CO)cc2)O1	none (no result: Sfp inh, G9a inh, BAZ2B inh)
COCCN(C(=O)c1ccc(C)c(S(=O)(=O)N2CCOCC2)c1)c1c(N)n(CC(C)C)c(=O)[nH]c1=O	none (no result: Sfp inh, G9a inh, BAZ2B inh)
CC1CCCC(C)N1C(=C(Cl)Cl)C(=C1SCCS1)[N+](=O)[O-] (stereo unspecified)	HP1b binding inh inconclusive, G9a inh 35µM, BAZ2B inh 18µM
NNc1nc2sc3c(c2c(=O)n1-c1ccccc1)CCCC3	G9a inh 50µM
O=C(COC(=O)/C=C/c1ccccc1)Nc1cccnc1Cl	G9a inh 50µM (no result: Sfp inh)
Cc1ccc(S(=O)(=O)N2CC(O)C[C@H]2C(=O)OCC(=O)Nc2ccc(N3CCCCC3)cc2)cc1C (stereo partly specified)	HP1b binding inh inconclusive, G9a inh 6.3µM, BAZ2B inh 40µM, JMJD2A Tudor inh 45µM (no result: Sfp inh)
Cc1c(NC(=O)c2ccccc2)cc(C(C)C)c(O)c1S(=O)(=O)c1ccc(Cl)cc1	none (no result: Sfp inh)
O=C(NC(=S)Nc1ncc(Br)cc1Br)c1cncc(Br)c1	JMJD2A Tudor inh 50µM
O=C(NCc1ccc(F)cc1)n1c(-c2ccccc2)c(P(=S)(c2ccccc2)c2ccccc2)c2ccccc21	none (no result: HP1b binding inh, Sfp inh, G9a inh, BAZ2B inh)
C/C(=N\NC(=O)c1ccc(N/N=C(\C)c2ccc(O)cc2)cc1)c1ccc(O)cc1	BAZ2B inh inconclusive (no result: G9a inh)
Fc1ccc(CNc2nc(-c3ccco3)cc(C(F)(F)F)n2)cc1	none (no result: G9a inh)
O=C1CCCC(=O)C1C(=O)C1CCN(S(=O)(=O)c2ccccc2)CC1	HP1b binding inh inconclusive, JMJD2A Tudor inh 56µM
Cc1csc(SCC(=O)Nc2nc(-c3ccccc3)cs2)n1	none
O=C(NC(=S)Nc1nc(-c2ccc(Br)cc2)cs1)c1ccco1	none
O=C(N/N=C/c1c(O)ccc2ccccc12)c1ccc[n+](CCO)c1	G9a inh inconclusive, BAZ2B inh 12.6µM, JMJD2A Tudor inh 28.2µM
Oc1oc(C=Nc2ccc(F)cc2F)c2ccccc12	G9a inh 5.01µM, BAZ2B inh inconclusive
Cc1ccc(NC2=CC(=O)CC(c3ccco3)C2)c(N)c1 (stereo unspecified)	none
CSc1nc(C)c(C(=O)Nc2ccccc2)c(C)c1C#N	none
S=C(NC1CCCCC1)N1CCn2cccc2C1c1cccnc1 (stereo unspecified)	G9a inh 71µM, BAZ2B inh inconclusive
CCCCNC(=O)CN1CCN(c2ccc(NC(=O)c3ccc(OC)cc3)cc2C(=O)O)CC1	JMJD2A Tudor inh inconclusive (no result: Sfp inh)
CCOC(=O)c1ccccc1NC(=O)Cn1c(=O)n(Cc2nc(C)no2)c(=O)c2ccccc21	none (no result: Sfp inh)
CCCN(CCC)S(=O)(=O)c1ccc(C(=O)Nc2nnc(COC)o2)cc1	BAZ2B inh inconclusive
CCc1ccccc1N(CC)C(=O)c1cc2c(s1)-c1ccccc1OC2	none (no result: Sfp inh)
CN1CCN(C(=S)Nc2cccc(S(=O)(=O)N(C)C)c2)CC1	none
CCN1C(=O)[C@H]2[C@H]3CN=C(SCc4ccccc4)N3[C@@](CC)(C(=O)OC)[C@H]2C1=O	none (no result: Sfp inh, G9a inh, BAZ2B inh)
CNc1nc(-c2ccc3c(c2)CCN3C(=O)c2ccccc2C)cs1	HP1b binding inh inconclusive, Sfp inh inconclusive, G9a inh 22µM, BAZ2B inh 50µM, JMJD2A Tudor inh inconclusive
COCCCN1C(=O)C(=O)/C(=C(/O)c2ccc(S(=O)(=O)N3CCCCC3)cc2)C1c1ccc(O)cc1 (stereo unspecified)	G9a inh inconclusive
COc1cc(CN2CCC(C(=O)N3CCN(c4ccccc4F)CC3)CC2)ccc1O	HP1b binding inh inconclusive, G9a inh 14µM, BAZ2B inh 56µM, JMJD2A Tudor inh 2.5µM
O=C(Nc1ccccc1)Nc1ccccc1-n1ccnc1	none
O=C(/C=C/c1ccco1)N1CCN(S(=O)(=O)/C=C/c2ccccc2)CC1	Sfp inh 18µM, G9a inh 50µM, BAZ2B inh inconclusive
Cc1cc(C)nc(SCCc2ccncc2)n1	G9a inh 3.98µM, JMJD2A Tudor inh 4.47µM
NC(=O)CCCSc1nc2ccccc2[nH]1	none
Cc1ccc(S(=O)(=O)NCc2ccco2)cc1C(N)=O	JMJD2A Tudor inh 25.1µM
COc1ccc(C2Nc3ccc(NC(C)=O)cc3C(=O)N2Cc2ccccc2)cc1COc1ccc(NC(C)=O)cc1 (stereo unspecified)	none (no result: Sfp inh, G9a inh, BAZ2B inh)
COc1ccc(NC(=O)C/C(C)=N/NC(=O)C(=O)NC(C)C)c(OC)c1	BAZ2B inh inconclusive (no result: G9a inh)
COc1cccc(C(=O)N2CCN(Cc3ccccn3)CC2)c1	Sfp inh 45µM, G9a inh 45µM, BAZ2B inh 20µM, JMJD2A Tudor inh 3.5µM
COCCC(=O)N1CCCC(C(=O)c2ccc(Oc3ccccc3)cc2)C1 (stereo unspecified)	none
Cc1cc(C=O)c(C)n1-c1ccc(NC2CCCC2)c([N+](=O)[O-])c1	HP1b binding inh 32µM, JMJD2A Tudor inh 20µM
COC(=O)[C@@]1(Cc2ccc(OC)cc2)[C@H]2c3cc(C(=O)N(C)C)n(Cc4ccccc4)c3C[C@H]2CN1C(=O)c1ccccc1	none (no result: HP1b binding inh, G9a inh, BAZ2B inh, JMJD2A Tudor inh)
Clc1cccc(-c2ccc(CNCc3ccccn3)o2)c1	Sfp inh 79.4µM, G9a inh 20µM, BAZ2B inh 22.4µM, JMJD2A Tudor inh 56.2µM
CCN(CC)C(=O)c1c(NC(=O)c2cccc(C)c2)sc2c1CCC(C)C2 (stereo unspecified)	none (no result: Sfp inh)
CCN(c1ccccc1)S(=O)(=O)c1ccc(Cl)c(NC(=O)COC(=O)c2cc(O)c3ccccc3c2O)c1	Sfp inh 44.7µM, G9a inh inconclusive, BAZ2B inh 50.1µM (no result: HP1b binding inh, JMJD2A Tudor inh)
O=C(CSc1nnc2c(n1)[nH]c1ccccc12)NCc1ccco1	Sfp inh 40µM, G9a inh 10µM, BAZ2B inh inconclusive
COc1ccc(N2C(=O)[C@@H]3[C@H](C2=O)[C@H](C(C)=O)N2c4ccccc4C=C[C@@H]32)cc1	G9a inh 8.9µM, BAZ2B inh inconclusive
CCc1ccc(S(=O)(=O)/N=C2\C=C(Nc3cccc(C(=O)O)c3)C(=O)c3ccccc32)cc1	HP1b binding inh inconclusive, G9a inh 14µM, BAZ2B inh 10µM, JMJD2A Tudor inh 18µM

Source: PubChem (National Center for Advancing Translational Sciences (NCATS))
